FBW7 act = human FBW7 E3 ligase activation, primary screen; Q969H0; AlphaScreen FBW7–phospho-cyclin E peptide binding, activator screen; normalized activity (activation), % at 26.1 µM; actives 0.13% (n = 650,000); AID 1259310; in the data active = normalized activity above about 1.9%;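 note: purified mutant Fbw7 with reduced substrate affinity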
GPR151 ag = activates the human receptor GPR151; PathHunter beta-arrestin GPR151 cells, luminescence; activation, % at 11.2 µM; actives 1% (n = 650,000); in the data active = activation above about 4.9%
MITF primary = blocks human microphthalmia-associated transcription factor; AlphaScreen MITF homodimerization, bead proximity signal; O75030; inhibition, % at 2.6 µM; actives 0.91% (n = 650,000); AID 1259374; in the data active = inhibition above about 50%
Target sequence (O75030 whole entry, looked up): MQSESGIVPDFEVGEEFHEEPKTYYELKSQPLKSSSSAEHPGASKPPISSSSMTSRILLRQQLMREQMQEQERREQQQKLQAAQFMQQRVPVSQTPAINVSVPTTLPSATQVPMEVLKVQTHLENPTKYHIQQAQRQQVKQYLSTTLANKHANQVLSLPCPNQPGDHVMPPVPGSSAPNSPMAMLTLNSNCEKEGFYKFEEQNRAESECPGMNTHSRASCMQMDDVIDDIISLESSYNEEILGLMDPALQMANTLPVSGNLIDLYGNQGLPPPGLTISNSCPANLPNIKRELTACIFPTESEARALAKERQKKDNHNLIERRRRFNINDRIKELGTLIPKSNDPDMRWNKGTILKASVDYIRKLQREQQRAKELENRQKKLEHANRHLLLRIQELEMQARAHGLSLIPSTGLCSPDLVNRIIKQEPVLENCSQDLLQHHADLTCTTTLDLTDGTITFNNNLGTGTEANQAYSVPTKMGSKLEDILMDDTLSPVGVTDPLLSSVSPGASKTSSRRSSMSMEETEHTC
TEAD-YAP block = TEAD-YAP interaction inhibition | actives 1.4% (n = 640,000) | HEK-TIYL cells, TEAD-Gal4/YAP UAS-luciferase luminescence | AID 1259422 | inhibition, % at 9.12 µM; in the data active = inhibition above about 32%
A number is an active result; n = inactive; x = not tested or not shown; ! = not confirmed by another sample. Only some compounds are listed: those with a hit (about 3.5% of all), similar ones and a draw of the others.

SMILES	FBW7 act	GPR151 ag	MITF primary	TEAD-YAP block
COC(=O)/C=C(\Nc1ccc(C)cc1)C(=O)OC	n	n	n	n
Cc1ccccc1-n1ncc2c(N3CCN(C)CC3)ncnc21	n	n	n	n
Cc1cc(C)c2c(N)c(C(=O)NC(C)c3ccccc3)sc2n1 (centres undefined)	2.3	n	n	n
CCOC(=O)N1CCc2c(sc(NC(=O)/C=C/c3ccc([N+](=O)[O-])cc3)c2C#N)C1	n	n	n	n
O=C(O)c1cccc(COc2ccc(I)cc2)c1	n	n	n	65.4
COc1ccc(-c2nc(-c3ccccc3)no2)cc1	n	n	n	53
CCOc1ccc(C(=O)NNc2cc(=O)n(C)c(=O)n2C)cc1	n	n	n	n
CN1CCc2cc(C(CNC(=O)Nc3cccc(Cl)c3)N(C)C)ccc21 (centres undefined)	n	n	n	49
COc1ccc(O)c(C2=Nc3ccccc3N=C(c3ccc(C(C)(C)C)cc3)C2)c1	n	n	n	55.8
Cc1[nH]ncc1-c1ccc2cnc(Nc3ccc(-n4cnc(N5CCOCC5)n4)cc3)nc2c1	n	n	n	85
O=C(Nc1nnc(COc2ccc(C3CCCCC3)cc2)s1)C12CC3CC(CC(C3)C1)C2	1.9	n	n	n
CCCCNC(=O)COc1ccc(C#N)cc1	n	n	n	n
C[Si](C)(C)c1cn(-c2ccc(Nc3nccc(-c4ccc(S(C)(=O)=O)cc4)n3)cc2Cl)nn1	n	n	n	n
COc1ccc(S(=O)(=O)Oc2ccc(C=C3C(=O)NC(=O)NC3=O)cc2OC)cc1	n	n	n	53
N#CC(C#N)=NNc1ccccc1C(=O)O	n	n	n	n
CCc1ccc(C(=O)Nc2ccc(C(=O)O)cc2)cc1	n	n	n	58
CC(C)NC(=O)c1ccccc1NC(=O)CN(c1ccc(Cl)cc1)S(C)(=O)=O	n	n	n	n
CCN(CC)C(=O)Cn1cnc2sc(C(=O)Nc3cc(OC)ccc3OC)c(C)c2c1=O	n	n	n	n
CC(=O)Nc1cccc(-c2cnc3c(N4CCN(C(=O)c5ccco5)CC4)nccn23)c1	n	n	n	93
N#Cc1ccsc1NC(=O)CCOc1ccccc1	n	n	n	n
COc1cc2oc(=O)cc(C)c2cc1OC	n	n	n	n
COc1ccc2oc(C)c(C(=O)c3oc4ccccc4c3N)c2c1	n	n	n	34
CC1=NN(C(N)=S)C(=O)C1N=Nc1ccccc1O (centres undefined)	n	n	58	n
CC(C)n1cnc2c(Nc3ccc(N4CCOCC4)cc3)nc(Nc3cnccn3)nc21	n	n	n	32.3
CCOC(=O)CN1C(=O)Nc2ccc(Br)cc2C1c1ccccc1 (centres undefined)	n	n	n	n
SMILES	FBW7 act	GPR151 ag	MITF primary	TEAD-YAP block
COc1cc(Cl)cc(OCC(C)Nc2cc(Cl)ncn2)c1 (centres undefined)	n	n	n	n
c1ccc2[nH]c(CNc3nc(N4CCC(N5CCOCC5)CC4)nc4c3ncn4-c3ccsc3)nc2c1	n	n	n	54
CCCCNC(=O)C(=O)Nc1ccccc1OCC	2.3	n	n	n
CC1(Cc2cccc(F)c2)C(=O)Nc2ccc(-c3cccnc3)cc21 (centres undefined)	n	n	n	40
O=S(=O)(c1ccc2ccccc2c1)N1CCN(Cc2ccccc2)CC1	n	n	n	n
O=C(/C=C/Nc1ccc([N+](=O)[O-])cc1)C(F)(F)F	n	n	n	n
O=C(Nc1ccc(Cc2ccncc2)cc1)c1ccc(Cl)cc1Cl	n	n	n	38
Cc1ccc(-c2cccc3cnc(Nc4ccc(C(=O)N5CCCC5)cc4)nc23)cn1	n	n	n	50.2
CN1CCN(c2ccc(-c3cccc(C(=O)NCc4nc5ccccc5[nH]4)n3)cc2)CC1	n	n	n	49
CC(=O)c1ccc(NC(=O)c2noc3c2CCC3)cc1	n	n	n	80.0
CCCCC(=O)NCCNc1nc(C)nc2sc3c(c12)CCCC3	n	n	n	33.3
COc1cc(OC)c(OC)cc1CN1CCN(C(=O)c2cccc(Cl)c2)CC1	n	n	n	n
C[C@H]1O[C@@H](O[C@H]2[C@@H](O)C[C@H](O[C@H]3[C@@H](O)C[C@H](O[C@H]4CC[C@]5(C)C6CC[C@]7(C)[C@@H](C8=CC(=O)OC8)CC[C@]7(O)C6CC[C@@H]5C4)O[C@@H]3C)O[C@@H]2C)C[C@H](O)[C@@H]1O (some centres undefined)	n	n	n	99.5
CCCCOc1ccccc1C1CC(=O)NC2=C1C(=O)CCC2 (centres undefined)	n	n	n	57
Fc1ccc(C(c2nnnn2Cc2ccco2)N2CCN(C3CCCCC3)CC2)cc1 (centres undefined)	n	n	n	n
COc1cccc(C(=O)NC(c2ccccc2OC)c2cc(Cl)c3cccnc3c2O)c1 (centres undefined)	n	n	n	41
O=C(Nc1cccc(C(F)(F)F)c1)c1nn2c(C(F)(F)F)cc(-c3ccccc3)nc2c1Cl	n	n	n	n
N/C(=N\c1nc(C(F)(F)F)cc(=O)[nH]1)Nc1ccc(I)cc1	n	n	n	45
COC(=O)C1=CN(CC2CCCO2)C=C(C(=O)OC)C1c1cccc(Cl)c1 (centres undefined)	n	n	n	n
CC(C)(C)NC(=O)COc1ccc(CNCCc2ccccc2F)cc1	n	n	n	n
O=C(Oc1ccc(N2C(=O)C=CC2=O)cc1)c1cccc2ccccc12	1.9	n	n	n
CCOC(=O)C1=C(C)N=c2s/c(=C\c3cc(Br)ccc3OCC)c(=O)n2C1c1ccccc1OC(C)C (centres undefined)	n	n	n	n
CN(C)CCN(CC1CCCC1)C(=O)Nc1ccc(-c2cn[nH]c2)cc1N(C)CCN(C)C	n	n	n	35.8
O=C(NCCn1cc(SCC(=O)N2CCN(c3ccccc3)CC2)c2ccccc21)c1ccc(F)cc1	n	n	n	n
COC(=O)c1sc(NC(=O)c2sc3ccccc3c2Cl)nc1C	n	n	n	n
SMILES	FBW7 act	GPR151 ag	MITF primary	TEAD-YAP block
COc1ccc(C(Nc2ccccn2)c2ccc3cccnc3c2O)cc1OC (centres undefined)	n	n	n	70.2
O=C1OCC2=C1C(c1ccc3c(c1)OCO3)Nc1ccc3ccccc3c12 (centres undefined)	n	n	n	54
Cc1ccc(NC(=O)COc2ccccc2C)c(Br)c1	n	n	n	n
COc1ccc(C(=O)N/N=C/c2ccc(O)c(OC)c2)cc1	n	n	n	n
COc1cccc(N2CCN(c3c(-c4ccc(C)cc4)c(=O)c3=O)CC2)c1	n	n	n	66
COc1cc(/C=N\NC(=O)c2cnccn2)cc(OC)c1OC	n	n	n	n
COc1cc(/C=C2\SC(N3CCCCC3)=NC2=O)ccc1O	n	n	n	49.9
O=c1c(O)c(-c2ccc(O)c(O)c2)oc2cc(O)ccc12	n	n	n	n
Cc1ccc(C2=CC(c3ccc(F)c(Br)c3)n3c(nc4ccccc43)N2)cc1 (centres undefined)	n	n	n	52
COc1cncc(-c2cnc(N)c(NCC3CCOCC3)n2)c1	n	n	n	n
Fc1cccc(CN2CCC(N3CCCCC3)CC2)c1	n	n	n	n
COc1cccc(C(=O)Nc2ccc3scnc3c2)c1	n	n	n	63.4
O=c1/c(=C/C=C/c2ccccc2)sc2nc(-c3cccnc3)nn12	n	n	n	n
Cn1c(N)c(C(=O)CCl)c(=O)[nH]c1=O	n	n	n	n

From PubChem
